# Experimental data as given in paper PMC5540273 (PLoS ONE, 2017).
# Where two headings read alike, the source gives them in different places.
# How the values were obtained:
# GRK3 = test system: T1, GRK3; conditions: concentration: 1 μM, replicates: in singlicate; n = 1
# T1 construct: gene ADRBK2
# GRK4 = conditions: concentration: 1 μM, replicates: in singlicate; n = 1
# GRK7 = conditions: concentration: 1 μM, replicates: in singlicate; n = 1
# GSK3A = conditions: concentration: 1 μM, replicates: in singlicate; n = 1
# GSK3B = conditions: n = 1
# HASPIN = test system: T2, HASPIN; conditions: concentration: 1 μM, replicates: in singlicate; n = 1
# T2 construct: gene GSG2
# HCK = conditions: concentration: 1 μM, replicates: in singlicate; n = 1
# HIPK1 = conditions: concentration: 1 μM, replicates: in singlicate; n = 1
# HIPK2 = conditions: concentration: 1 μM, replicates: in singlicate; n = 1
# HIPK3 = conditions: concentration: 1 μM, replicates: in singlicate; n = 1
# [1] = concentration: 1 μM, replicates: in singlicate
# 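Further: KINOMEscan kinase panel screen.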
Structure (SMILES),%Inh (GRK3) [%],%Inh (GRK4) [%],%Inh (GRK7) [%],%Inh (GSK3A) [%],%Inh (GSK3B; [1]) [%],%Inh (HASPIN) [%],%Inh (HCK) [%],%Inh (HIPK1) [%],%Inh (HIPK2) [%],%Inh (HIPK3) [%],%Inh (GSK3B; 1 µM) [%]
COc1ccc(-c2coc3ccc(-c4nnc(C)o4)cc23)cc1,0,0,0,11,0,18,0,37,0,0,–
COc1ccc(CSc2nnc(-c3ccc4nccn4c3)o2)cc1C(F)(F)F,37,0,15,93.8,93.8,32,0,31,20,5,–
O=c1cc(N2CCOCC2)nc2n(Cc3ccccc3F)ccn12 [GSK2297428],0,0,0,80,3,35,0,33,0,35,–
O=C(Nc1n[nH]c2cc(-c3ccsc3)ccc12)C1CC1 [SB-732932],40,79,0,38,–,43,0,7,26,24,29
CCn1c(-c2ccccc2)nc2cnccc21 [SB-733416],70,29,0,0,25,0,17,0,0,10,–
COC(=O)C(NC(=O)NC1CCN(c2ccnc(Nc3ccc(F)cc3)n2)C1)c1ccccc1 (stereo not shown) [GSK1379712],18,0,0,16,4,0,0,12,0,48,–
Nc1cccc(-c2ccc3c(N)n[nH]c3c2)n1 [GSK2192730],0,13,19,19,26,39,0,23,0,25,–
CNC(=O)c1ccc(C)c(-n2c(C)cc(OCc3ccc(F)cc3F)c(Br)c2=O)c1,0,2,0,0,0,18,0,0,0,0,–
COc1ccc(Nc2nccc(NCCNC(=O)Nc3cc(C)ccc3C)n2)cc1 [GSK1379899],0,12,0,0,0,0,78,0,0,0,–
COC(=O)c1cccc(NC(=O)NC2CCN(c3ccnc(Nc4ccc(OC)cc4)n3)C2)c1 (stereo not shown) [GSK1379746],43,0,0,0,12,0,0,0,0,0,–
Cc1cccc2c(-c3ccncn3)c(-c3ccc(F)cc3)nn12 [GW515532],0,12,0,1,0,21,0,0,0,0,–
COc1ccc(CSc2nnc(-c3ccc4c(c3)CCO4)o2)cc1,3,1,0,75,–,42,0,9,0,0,0
CC[C@@H]1CO[C@H](C(=O)Nc2ccccc2)CN1c1cc(-c2ccc3c(N)n[nH]c3c2)nc(NC)n1 [GSK2376236],0,0,0,12,17,0,0,9,0,4,–
CNc1nc(-c2ccc3c(N)n[nH]c3c2)cc(N2C[C@@H](C(=O)NC3CCCCC3)OC[C@H]2C)n1 [GSK2375584],37,4,0,10,14,30,0,24,0,2,–
O=C(Nc1n[nH]c2nc(-c3ccco3)c(Br)cc12)C1CCN(Cc2ccccc2)C1.O=C(O)[C@H](O)[C@@H](O)C(=O)O (stereo not shown) [SB-742034],0,11,42,97.8,–,0,7,30,32,25,72
CC(=O)c1c(C)c2cnc(Nc3ccn(C)n3)nc2n(C2CCCC2)c1=O,17,0,0,12,0,0,29,14,31,13,–

Structure (SMILES),%Inh (GRK3) [%],%Inh (GRK4) [%],%Inh (GRK7) [%],%Inh (GSK3A) [%],%Inh (GSK3B; [1]) [%],%Inh (HASPIN) [%],%Inh (HCK) [%],%Inh (HIPK1) [%],%Inh (HIPK2) [%],%Inh (HIPK3) [%],%Inh (GSK3B; 1 µM) [%]
Cc1ccc(NC(=O)Nc2ccccc2)cc1-c1ccc(C(=O)Nc2ccncc2)cc1 [GSK1398471],0,0,0,12,11,1,0,0,0,13,–
O=C1NC(=O)C(c2ccc(Cl)cc2)=C1Nc1cccc(Cl)c1 [SB-317651],0,21,30,0,–,0,0,19,34,0,15
COC(=O)c1cccc(NC(=O)NC2CCN(c3ccnc(Nc4ccc(F)cc4)n3)C2)c1 (stereo not shown) [GSK1379725],38,0,0,0,0,0,0,0,0,0,–
COc1nccc(-c2c(-c3ccc(F)cc3)ncn2CCCN2CCOCC2)n1 [SB-282852],14,23,37,17,10,0,0,46,76,0,–
COc1ccc(Nc2nccc(N3CCC(NC(=O)C(C)c4ccc(Cl)cc4)C3)n2)cc1 (stereo not shown) [GSK1379735],20,31,0,34,0,13,0,0,0,4,–
Cc1c(Cn2c(C)c(C)n3c(=O)cc(N4CCOCC4)nc23)cccc1C(F)(F)F [GSK2328680],0,0,0,13,11,0,0,0,0,13,–
COc1cccc(C2=C(Nc3cc(Cl)c(O)c(Cl)c3)C(=O)NC2=O)c1 [SB-390767],28,1,0,44,–,0,0,0,0,20,33
COc1ccc2cc(-c3nc(-c4ccccc4C(C)C)[nH]c3-c3ccncc3)ccc2c1 [SB-660566],34,0,0,2,17,0,0,0,0,25,–
NS(=O)(=O)c1cccc(N/C=C2\C(=O)Nc3ccc(S(=O)(=O)Cc4c(Cl)cccc4Cl)cc32)c1 [GSK398099],0,0,0,0,20,4,0,0,0,12,–
Cc1ccccc1-c1cc(-c2c[nH]nc2-c2ccccn2)ccn1 [GW680061],37,0,0,0,1,0,0,4,0,10,–
Fc1ccc(-c2nc3n(c2-c2ccncc2)CCS3)cc1 [GI98581],21,0,0,14,19,13,0,0,0,0,–
Cl.Cl.Cl.N#Cc1ccc(CCNc2nccc(-c3cccc(CN4CCNCC4)c3)n2)cc1 [GSK2137462],0,0,5,31,7,42,0,1,0,21,–
CN1c2ccc(-c3ccc(C(N)=O)cc3)cc2-c2[nH]ncc2S1(=O)=O,0,0,0,25,13,28,0,41,23,19,–
COC(=O)C(Cc1ccccc1)NC(=O)NC1CCN(c2ccnc(Nc3ccc(F)cc3)n2)C1 (stereo not shown) [GSK1379714],58,1,0,13,6,24,4,0,0,0,–
CNc1cc(-c2ccc3c(N)n[nH]c3c2)nc(N)n1 [GSK2224810],10,0,0,6,0,61,0,14,0,18,–
